From PubChem BioAssay (NCATS)
Records with an inconclusive call do not appear. Calls of active or inactive are those of the source. Unless noted, the call rests on the fitted dose curve; in most records, active means well fitted curve in the direction sought with a large enough effect; inconclusive means small, poorly fitted or top-dose-only effect, or another doubt; inactive means no such curve, though single readings can be large; an effect the other way counts as inactive or inconclusive.

Key:
[1] = molecular target: Furin (Homo sapiens) (UniProt P09958); assay: Furin counterscreen qHTS for Zika virus inhibitors (AID 1347149); further: nearly all actives have a fitted effect of over 70% in size; further: potency means the concentration at half of the fitted maximal effect;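 on activity change, negative = inhibition: purified recombinant full-length human furin enzyme at 5 nM; fluorescence gain from furin cutting a BOC-RVRR-AMC peptide substrate over 15 min; top concentration of the series differs between compounds; plate controls were no-inhibitor control for no effect and no-enzyme control for full effect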
Outline: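 Fluorogenic cleavage of BOC-RVRR-AMC (2 microM final, Km ~15 µM) was monitored (ex 340, em 450 nm) at 37C after 15 min RT preincubation of 5 nM furin with compounds in HEPES pH 7.0 buffer with CaCl2 and Triton X-100. Percent inhibition was fitted to a 4-parameter Hill curve.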

[2] = test system: Zika virus NS2B-NS3 protease (unlinked); assay: Optimization of GU AMC qHTS for Zika virus inhibitors: Unlinked NS2B-NS3 protease assay (AID 1347151);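 further: 0% = no-inhibitor control and -100% = no-enzyme control; nearly all actives have a fitted effect of over 80% in size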
Outline: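 Noncovalent complex of NS2B hydrophilic domain and NS3 protease domain, 25 nM final, in 10 mM Tris-HCl pH 8.0, 0.01% Tween 20. AMC fluorescence change over 15 min at room temperature was fitted to a 4-parameter Hill equation.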

[3] = test system: Zika virus NS2B-NS3 protease; assay: Primary screen GU AMC qHTS for Zika virus inhibitors (AID 1347154); further: nearly all actives have a fitted effect of over 70% in size; further: potency means the concentration at half of the fitted maximal effect;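 on activity change, negative = inhibition: 0% = no-inhibitor control and -100% = no-enzyme control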
Outline: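 Fluorogenic AMC-substrate cleavage by noncovalent NS2B-NS3 protease complex (25 nM, pH 8.0 Tris buffer with Tween 20) followed for 15 minutes at room temperature (~20% conversion). Percent inhibition from ex340/em450 signal change, fitted by 4-parameter Hill equation.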

[4] = Vero cells viability qHTS for Zika virus inhibitors (AID 1347167); further: on the % scale 0 is the no-effect control and ±100 the full control effect
Outline: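 Compounds were tested in concentration series on cells grown in DMEM containing 4% FBS. After 24 to 48 hours, cellular ATP was measured by luminescence with CellTiter Glo.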

[5] = Tertiary RLuc qRT-PCR qHTS assay for Zika virus inhibitors (AID 1347169); further: nearly all actives have a fitted effect of over 55% in size; further: potency means the concentration at half of the fitted maximal effect
Outline: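 Vero cells (1,000 per well) plated overnight at 37 degrees C, treated with compound in DMSO, then infected with recombinant ZIKV-RLuc (Cambodian) at MOI 1-2 for 48-72 hrs. Live-cell Renilla luciferase substrate added; luminescence read after 1-1.5 hrs.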

[6] = Primary qHTS for small molecule stabilizers of the endoplasmic reticulum resident proteome: Secreted ER Calcium Modulated Protein (SERCaMP) assay (AID 1508630); further: on the % scale 0 is the no-effect control and ±100 the full control effect
Outline: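 GLuc-SERCaMP-expressing SH-SY5Y cells, pretreated 16 h with compound, are challenged with thapsigargin to empty ER calcium stores; after 4 h, coelenterazine is added directly to the medium and luminescence is imaged.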

[7] = test system: Zika virus NS2B-NS3 protease (linked construct); assay: Confirmatory screen NINDS AMC qHTS for Zika virus inhibitors (AID 1347152);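 further: AMC fluorescence gain from cleaved Bz-Nle-KRR-AMC substrate over 15 min; top concentration of the series differs between compounds; 0% = no-inhibitor control and -100% = no-enzyme control; nearly all actives have a fitted effect of over 70% in size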
Outline: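 Purified NS2B-NS3 protease with NS2B hydrophilic domain linked to NS3 protease domain by flexible linker, 1 nM final in 10 mM Tris-HCl pH 8.0, 0.01% Tween 20. Compounds preincubated 15 min, room temperature; Bz-Nle-KRR-AMC 10 microM (Km 18.3 µM); 15-min fluorescence change, 4-parameter Hill fit.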

[8] = test system: Zika virus NS2B-NS3 protease (unlinked complex); assay: Confirmatory screen GU AMC qHTS for Zika virus inhibitors (AID 1347153);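 further: percent inhibition with 0% = no inhibitor control and 100% = no enzyme control; nearly all actives have a fitted effect of over 70% in size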
Outline: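 Compounds were preincubated 15 min at room temperature with 25 nM noncovalent NS2B-NS3 protease at pH 8.0; AMC substrate added at 10 microM and 15-min fluorescence gain (340/450 nm) converted to percent inhibition, fitted 4-parameter.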

[9] = molecular target: Lysosomal acid glucosylceramidase (Homo sapiens) (UniProt P04062); assay: Glucocerebrosidase-p2 (AID 348; in the data active means potency below about 10 µM; further: potency means the concentration at half of the fitted maximal effect); conditions: purified GBA, blue fluorogenic substrate, 40 min
Outline: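 Compounds titrated from 0.6 nM upwards against 0.2 nM enzyme in pH 5.9 citric acid/KH2PO4, taurocholate, tween-20; blue fluorogenic substrate 80 uM, 40 min room temperature, stopped and read Ex 365/Em 440 for AC50.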

[10] = AP1 Signaling Pathway (AID 357; active means well fitted curve in either direction with a large enough effect, not every such curve was filed as active; further: on the % scale 0 is the no-effect control and ±100 the full control effect); conditions: ME-180 AP-1-bla reporter, EGF-induced, beta-lactamase ratio, 5 h; at 7.69 µM (top of the series)
Outline: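 ME-180 cells with beta-lactamase reporter under AP-1 response element, stimulated with EC50 EGF; compounds tested in titration series, 5 h at 37 °C. CCF4 substrate added 2.5 h at room temperature; 460/530 nm emission ratio gave %activity and AC50.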

[11] = molecular target: Glucocorticoid receptor (Homo sapiens) (UniProt P04150); assay: GR-EFC Redistribution (AID 451; calls by dose curve; further: potency means the concentration at half of the fitted maximal effect); conditions: CHO-K1 GR-EFC translocation, beta-gal luminescence, 2 h
Outline: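 Translocation of GR-ED fusion to nuclear EA restores b-gal, read by luminescence after 1 h room-temperature detection. Engineered CHO-K1 biosensor cells, 1,000/well, exposed 2 h at 37 C to titrations up to 46 uM final.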

[12] = molecular target: Mitogen-activated protein kinase 10 (Mus musculus) (UniProt Q61831); assay: JNK3 AlphaScreen Assay (AID 530; active means well fitted curve in either direction with a large enough effect, not every such curve was filed as active;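 further: kinase came from lysate of stimulated human HepG2 cells; signal reports phosphorylation of biotinylated GST-cJun 1-79 at Ser73 with 10 µM ATP; on the % scale 0 is the no-effect control and ±100 the full control effect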)
Outline: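 Compound titrations were preincubated 15 minutes at room temperature with substrate, antibody and pre-activated JNK3-containing HepG2 lysate. Reactions were started with 10 uM ATP and stopped with EDTA-containing bead buffer for AlphaScreen detection.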

[13] = molecular target: 3',5'-cyclic-AMP phosphodiesterase 4B (Homo sapiens) (UniProt Q07343); assay: qHTS Assay for Inhibitors of PDE-IV (AID 607; active means well fitted activation curve with a large enough effect in the main read-out, with a control signal flat, not every such curve was filed as active; further: % of control where 0% means no effect)
Outline: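 Cell-based read-out of cAMP via a modified cyclic nucleotide-gated channel and membrane potential dye (535/590 nm) in HEK293 cells expressing PDE4 endogenously. Compounds tested up to 22.9 uM final; 100 uM RO 20-1724 reference.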

[14] = Confirmatory screen NINDS Rhodamine qHTS for Zika virus inhibitors (AID 1347161);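 further: purified Zika NS2B-NS3 protease with linked NS2B cofactor domain and Rhodamine110 peptide substrate; plate controls were no-inhibitor control for no effect and no-enzyme control for full effect; nearly all actives have a fitted effect of over 60% in size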
Outline: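 Purified linked NS2B-NS3 protease (NS2B hydrophilic domain joined to NS3 protease by flexible linker), 25 nM in 10 mM Tris-HCl pH 8.0, 0.01% Tween 20. Compounds titrated, 15 min preincubation at room temperature; 1.5 microM Rhodamine110 substrate, FITC fluorescence change over 15 min.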

[15] = test system: Zika virus NS2B-NS3 protease (linked construct); assay: 384 well plate NINDS Rhodamine confirmatory qHTS for Zika virus inhibitors (AID 1347164);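 further: fluorescence from protease cleavage of Ac-LKRR-rhodamine 110 substrate; potency means the concentration at half of the fitted maximal effect; nearly all actives have a fitted effect of over 65% in size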
Outline: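 Linked protease at a final 5 nM, 30 nM or 60 nM was preincubated ~15 min with compounds, then given 10 microM Ac-LKRR-Rhodamine 110. Fluorescence (ex 485/em 538 nm) after 25 min in the dark at room temperature.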

Furin (Homo sapiens), sequence (P09958 whole entry, looked up): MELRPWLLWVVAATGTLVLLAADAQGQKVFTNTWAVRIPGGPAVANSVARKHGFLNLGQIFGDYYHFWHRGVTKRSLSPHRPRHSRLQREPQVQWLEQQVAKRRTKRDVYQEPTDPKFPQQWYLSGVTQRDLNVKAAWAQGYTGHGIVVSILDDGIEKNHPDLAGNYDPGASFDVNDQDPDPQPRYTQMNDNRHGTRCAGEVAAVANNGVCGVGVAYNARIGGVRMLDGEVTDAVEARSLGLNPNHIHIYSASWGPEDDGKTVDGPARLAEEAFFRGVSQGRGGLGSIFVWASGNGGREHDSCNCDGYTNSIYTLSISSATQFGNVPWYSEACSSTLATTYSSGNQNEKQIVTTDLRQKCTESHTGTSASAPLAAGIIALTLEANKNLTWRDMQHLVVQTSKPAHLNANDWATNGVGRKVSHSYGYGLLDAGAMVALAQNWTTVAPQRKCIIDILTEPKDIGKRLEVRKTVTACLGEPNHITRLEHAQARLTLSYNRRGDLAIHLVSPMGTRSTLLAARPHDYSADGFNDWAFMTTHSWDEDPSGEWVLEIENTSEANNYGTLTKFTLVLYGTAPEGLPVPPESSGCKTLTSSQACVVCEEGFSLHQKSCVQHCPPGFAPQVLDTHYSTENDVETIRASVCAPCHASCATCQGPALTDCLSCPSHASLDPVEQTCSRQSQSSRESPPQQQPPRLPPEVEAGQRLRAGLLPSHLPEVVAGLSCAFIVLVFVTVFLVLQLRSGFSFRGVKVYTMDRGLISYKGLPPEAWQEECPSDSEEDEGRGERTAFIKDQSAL
3',5'-cyclic-AMP phosphodiesterase 4B (Homo sapiens), sequence (Q07343 whole entry, looked up): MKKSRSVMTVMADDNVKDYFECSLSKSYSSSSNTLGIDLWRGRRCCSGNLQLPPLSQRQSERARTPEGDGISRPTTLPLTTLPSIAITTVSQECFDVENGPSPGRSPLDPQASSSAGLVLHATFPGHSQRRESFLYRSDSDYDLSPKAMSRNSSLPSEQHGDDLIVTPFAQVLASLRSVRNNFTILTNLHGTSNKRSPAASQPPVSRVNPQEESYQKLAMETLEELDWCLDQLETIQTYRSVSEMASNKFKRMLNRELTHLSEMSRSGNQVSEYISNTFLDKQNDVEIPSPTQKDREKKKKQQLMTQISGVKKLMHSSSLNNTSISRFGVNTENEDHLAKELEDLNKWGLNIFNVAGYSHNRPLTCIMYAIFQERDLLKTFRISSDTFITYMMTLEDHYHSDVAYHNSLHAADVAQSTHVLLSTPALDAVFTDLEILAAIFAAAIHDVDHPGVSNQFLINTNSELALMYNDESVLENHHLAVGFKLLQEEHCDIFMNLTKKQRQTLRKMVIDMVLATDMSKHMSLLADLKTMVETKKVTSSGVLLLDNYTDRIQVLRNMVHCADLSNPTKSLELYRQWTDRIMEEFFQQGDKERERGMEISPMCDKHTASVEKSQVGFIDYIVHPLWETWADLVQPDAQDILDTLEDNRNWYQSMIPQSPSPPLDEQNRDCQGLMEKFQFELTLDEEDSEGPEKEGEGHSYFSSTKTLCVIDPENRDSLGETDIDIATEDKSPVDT
Glucocorticoid receptor (Homo sapiens), sequence (P04150 whole entry, looked up, the tested form may be a part): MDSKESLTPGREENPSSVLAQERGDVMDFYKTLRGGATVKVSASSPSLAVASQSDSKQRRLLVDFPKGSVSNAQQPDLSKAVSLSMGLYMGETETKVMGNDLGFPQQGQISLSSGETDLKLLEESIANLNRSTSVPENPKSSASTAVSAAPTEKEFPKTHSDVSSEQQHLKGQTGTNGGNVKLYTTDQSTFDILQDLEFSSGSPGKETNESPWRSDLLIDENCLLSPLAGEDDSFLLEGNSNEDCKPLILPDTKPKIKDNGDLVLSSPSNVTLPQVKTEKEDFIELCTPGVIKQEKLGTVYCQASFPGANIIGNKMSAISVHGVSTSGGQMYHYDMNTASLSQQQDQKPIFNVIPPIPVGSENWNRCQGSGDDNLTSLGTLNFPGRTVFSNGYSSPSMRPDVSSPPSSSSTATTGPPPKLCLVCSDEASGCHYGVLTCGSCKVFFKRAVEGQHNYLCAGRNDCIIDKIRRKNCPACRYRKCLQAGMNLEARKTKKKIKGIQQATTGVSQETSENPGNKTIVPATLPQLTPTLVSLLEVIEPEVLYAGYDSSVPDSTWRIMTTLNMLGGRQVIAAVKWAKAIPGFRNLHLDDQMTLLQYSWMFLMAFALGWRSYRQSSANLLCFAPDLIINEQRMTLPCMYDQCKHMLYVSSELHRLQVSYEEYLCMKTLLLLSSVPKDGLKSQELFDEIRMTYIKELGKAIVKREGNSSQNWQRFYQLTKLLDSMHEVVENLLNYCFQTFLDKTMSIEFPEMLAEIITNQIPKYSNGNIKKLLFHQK
Lysosomal acid glucosylceramidase (Homo sapiens), sequence (P04062 whole entry, looked up): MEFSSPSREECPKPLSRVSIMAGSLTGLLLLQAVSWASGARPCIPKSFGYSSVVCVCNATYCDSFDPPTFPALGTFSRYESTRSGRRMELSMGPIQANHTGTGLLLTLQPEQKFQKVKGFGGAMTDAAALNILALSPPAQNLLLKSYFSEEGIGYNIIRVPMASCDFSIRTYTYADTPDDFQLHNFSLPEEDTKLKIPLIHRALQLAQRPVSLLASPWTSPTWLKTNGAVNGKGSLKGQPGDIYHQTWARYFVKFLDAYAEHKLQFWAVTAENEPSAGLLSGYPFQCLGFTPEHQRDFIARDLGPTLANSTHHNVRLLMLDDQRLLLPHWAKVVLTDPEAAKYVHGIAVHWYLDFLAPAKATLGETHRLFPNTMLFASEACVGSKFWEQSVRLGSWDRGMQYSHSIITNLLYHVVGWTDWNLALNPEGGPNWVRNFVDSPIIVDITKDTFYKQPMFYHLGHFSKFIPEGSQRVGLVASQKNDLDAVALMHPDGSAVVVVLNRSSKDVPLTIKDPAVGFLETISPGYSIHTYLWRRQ

C[C@H]1O[C@@H](O[C@H]2[C@@H](O)C[C@H](O[C@H]3[C@@H](O)C[C@H](O[C@H]4CC[C@]5(C)C6C[C@@H](O)[C@]7(C)[C@@H](C8=CC(=O)OC8)CC[C@]7(O)C6CC[C@@H]5C4)O[C@@H]3C)O[C@@H]2C)C[C@H](O)[C@@H]1O (stereo not given in full)
active: Potency [5] 0.294 µM
inactive: Potency [1] | Potency [2] | Potency [3] | Potency [4] | Potency [6]

O=C(Nc1cccc2ccccc12)O[C@@H]1CO[C@H]2[C@@H]1OC[C@@H]2NS(=O)(=O)c1cccc2cccnc12
inactive: Potency [1] | Potency [7] | Potency [8]

Cc1c2ccccc2c(CSC(=N)N)c2ccccc12
active: Potency [9] 1.39 µM | Potency [3] 21.2 µM
inactive: activity change, negative = inhibition [10] -16.8% | Potency [11] > 9.22 µM | activity change, negative = inhibition [12] 27.8% [at 11.4 µM] | Potency [13] | Potency [1] | Potency [7] | Potency [8] | Potency [14] | Potency [4] | Potency [6]

O=C(COc1ccc(F)cc1)Nc1ccccc1C(=O)OCc1cc(=O)n2nc(C3CC3)sc2n1
inactive: Potency [1]

O=C(Nc1cccc2ccccc12)O[C@@H]1CO[C@H]2[C@@H]1OC[C@@H]2NS(=O)(=O)c1ccc2ccccc2c1
active: Potency [1] 69.8 µM
inactive: Potency [7] | Potency [8]

CC(C)CN1CC(COc2cccc(C(F)(F)F)c2)Oc2ccnc(-c3ccc(OCC(=O)O)cc3)c2C1=O (stereo not given)
inactive: Potency [1] | Potency [7] | Potency [8] | Potency [5]
active: Potency [15] 141 µM
